# Among all 310,000 compounds or so, about 11,000 (3.5%) were called active. Not shown: some 8% with an inconclusive outcome. The sample holds actives, similar compounds and a random draw of the others, so the mix is not that of the screen. A number with no mark means an inactive call. The call rests on the fitted dose curve; in most records, active means well fitted inhibition curve with a large enough effect; inconclusive means small, poorly fitted or top-dose-only effect, or effect the other way; inactive means flat fitted curve, though single readings scatter.
# Assay: VP16 counterscreen qHTS for inhibitors of ROR gamma transcriptional activity;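 further: Gal4-VP16 expression switched on by copper sulfate through the metallothionein promoter; nearly all actives have a fitted effect of over 50% in size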
# Conditions: Drosophila S2 Gal4-VP16 UAS-luciferase, luminescence, 20 h; series mostly up to 53.6 µM; activity, negative = inhibition: at the top concentration
# On the % scale 0 is the no-effect control and ±100 the full control effect; potency means the concentration at half of the fitted maximal effect.
SMILES,"activity, negative = inhibition",Potency
O=C(CNC(=O)C1COc2ccccc2O1)N/N=C/c1cc(Br)c(O)c(Br)c1 (stereo unspecified),-0.0094%,
Fc1ccccc1/C=N/n1c(-c2cccnc2)n[nH]c1=S,-12.9%,
O=C(CCCO)N/N=C/c1cc(Br)ccc1O,,12.6 µM (active)
O=C(c1cc(-c2ccc(Cl)cc2)on1)N1CCN(c2ccccc2)CC1,-9.14%,
CCc1nnc(NS(=O)(=O)c2ccc(N=Cc3c(C)[nH]n(-c4ccc(C)cc4)c3=O)cc2)s1,0.41%,
CCCC[C@]12Cc3cc(OC)c(OC)cc3C(O1)C1=C(CC3(CCCCC3)OC1=O)O2,7.46% [at 10 µM],
Cn1c(C(=O)N2CCCC(C(=O)NCc3ccccc3)C2)cc2sccc21 (stereo unspecified),0.53%,
COCCNc1nc(-n2nc(C)cc2C)nc2sc3c(c12)CCCC3,,3.16 µM (active)
COc1ccc(CCNC(=O)CCc2cn(C)c3ccccc23)c(OC)c1,-3.69%,
CCN(CC(=O)NCCCN1CCOCC1)S(=O)(=O)c1cc(Cl)ccc1Cl,8.86%,
CC(C)(C)c1ccc(SCCc2ccncc2)cc1,,17.8 µM (active)
Cc1cc(C)c2c(n1)nn1c(-n3ccnc3)cc(C)nc21,,15.8 µM (active)
O=C(NCC(=O)N1CCN(c2ncc(C(F)(F)F)cc2Cl)CC1)c1ccc(Br)o1,-12.2%,
CC(C)(C)C1CCC(=NNC(=O)c2ccc(Br)o2)CC1 (stereo unspecified),22.2%,
O=C1CSC(c2ccccc2)N1c1nc(-c2ccc(Cl)cc2Cl)cs1 (stereo unspecified),-5.04%,
Cc1ccc(OCc2n[nH]c(=S)n2-c2ccc(C)cc2)cc1,-10.9%,

SMILES,"activity, negative = inhibition",Potency
COc1ccc(NC(=O)CSc2nncc(=O)n2N)cc1OC,-8.72%,
CCCOc1ccc(C2=CSC3=NCCN23)cc1Cl,-2.84%,
O=C(CCc1ccccc1)NCc1cccnc1,2.5%,
NC(=O)c1cc2ccccc2o/c1=N/NC(=O)c1cccc(F)c1,-20.1%,
Oc1ccccc1CN1CCN(C(c2ccccc2)c2ccccc2)CC1,15.7%,
COc1cc(NS(=O)(=O)c2ccc(NC(C)=O)cc2)cc(OC)c1,,20 µM (active)
COc1ccc(C(=O)NCc2nnc(SCC(=O)NC3=NCCS3)n2C)cc1,2.32%,
CCOC(=O)N/N=C/c1cn(Cc2ccccc2Cl)c2ccccc12,-29.6%,
CCNC(=O)CCc1nc(-c2ccc(C(C)(C)C)cc2)no1,,2.51 µM (active)
Cc1sc2ncn(CC(=O)NCCCC(=O)N3CCN(c4ccccc4F)CC3)c(=O)c2c1C,-6.88%,
CCc1ccc(OCC(=O)NCC(c2ccc(Cl)cc2)N2CCCCC2)cc1 (stereo unspecified),-13.5%,
CSc1sc(C(=O)NNC(=O)c2ccc(Cl)cc2)c2c1C=CCC2,4.81%,
O=C(NC(=S)NC1CCCCC1)c1ccc(Cl)cc1,-0.126%,
COc1cc(C)c(C)cc1S(=O)(=O)N1CCCc2ccccc21,-8.46%,
CCCCc1nc2cc(C(=O)NCCc3cnn(C)c3)ccc2o1,-4.88%,
